# Reference: PubChem BioAssay (NCI)
# Compounds without any hit were thinned out: in the full panel of roughly 83,000, 20% have a hit.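 Method: cells in 96-well plates; compound added at one concentration; 48 h incubation; percent growth measured; values under 10 scored active.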 Values without a mark were called inactive. Active and inactive are the calls of the source.
# Columns and labels:
# Assay in all cases: NCI-60 one-dose screen, 48 h (100 = growth as untreated, 0 = no growth, -100 = all killed)
# Details in all cases: 10 µM
# [1] = tested on: DU-145 prostate
# [2] = tested on: K-562 leukemia
# [3] = tested on: MALME-3M melanoma
# [4] = tested on: MDA-MB-231 breast
# [5] = tested on: RXF 393 renal
# [6] = tested on: SF-268 CNS
# [7] = tested on: SF-295 CNS
# [8] = tested on: SF-539 CNS
# [9] = tested on: UACC-257 melanoma
# [10] = tested on: M14 melanoma
Structure (SMILES),growth [1],growth [2],growth [3],growth [4],growth [5],growth [6],growth [7],growth [8],growth [9],growth [10]
N#CN1CC[C@H](C(=O)Nc2ncc(-c3ccccc3)s2)C1,0.607% (active),2.31% (active),-16.4% (active),3.84% (active),-45% (active),0.182% (active),18.8%,-16.9% (active),-8.04% (active),-7.98% (active)
COCCNCC(O)Cn1c2ccc(Cl)cc2c2cc(Cl)ccc21 (stereo not given),7.48% (active),-17.1% (active),-86.3% (active),-33.1% (active),3.52% (active),7.96% (active),-6.61% (active),-85% (active),-81% (active),-87.4% (active)
Cc1ccc(S(=O)(=O)Nc2cccc3[nH]c(C(F)(F)F)nc23)cc1,19%,11.6%,12.7%,31.4%,3.7% (active),60%,0.543% (active),-11.9% (active),43.1%,15.2%
O=C(O)CCCCSCCCCC(=O)O,120%,97.7%,101%,107%,111%,107%,99.6%,103%,89.7%,103%
CCCN(CCC)CCCNC(=O)c1cc2c(-c3ccc(OC)c(OC)c3)nn(C)c2s1,13%,6.33% (active),27.6%,21.8%,-2.45% (active),14.5%,35%,10.9%,7.46% (active),9.55% (active)
Cc1ccc([P+](Cc2ccccc2)(c2ccccc2)c2ccccc2)cc1,32.3%,2.63% (active),-10.8% (active),17.8%,45.7%,28.4%,-6.8% (active),23%,-28.6% (active),3.22% (active)
COc1ccc2nc(NC(=O)Nc3c(F)cccc3F)sc2c1,105%,94.5%,105%,119%,106%,109%,102%,104%,102%,104%
CCCCCC(=O)N1c2ccccc2NC2=C(C(=O)CC(c3ccc(OC)c(OC)c3)C2)C1c1ccc(C(F)(F)F)cc1 (stereo not given),85%,28.4%,84.3%,69%,1.04% (active),57.3%,36.1%,80.7%,41.8%,58.3%
C[C@H](NC(=O)[C@@H]1CSSC[C@@H](NC(=O)Cc2nc3ccccc3cc2O)C(=O)NCC(=O)N1C)c1ccccc1,83.3%,43.9%,125%,70.8%,122%,86.6%,104%,79.3%,85.4%,64.8%
C#CCn1c(-c2cccc(OCCCCl)c2)nc2c1c(=O)n(C)c(=O)n2C,65.5%,12.7%,84.4%,75.2%,104%,67.1%,87.3%,86%,104%,52.8%
CC(Oc1ccc(Cl)cc1)c1ccccc1 (stereo not given),107%,101%,80.1%,105%,103%,104%,96%,102%,98.9%,101%
COc1cc(C2C(C#N)=C(c3c[nH]c4ccccc34)Nc3nc(N)[nH]c(=O)c32)cc(OC)c1OC (stereo not given),86.5%,50.4%,71.1%,89.5%,73.2%,88.3%,97.6%,48.4%,99.1%,95.7%
CCOC(=O)c1sc(Nc2ncccn2)nc1-c1ccccn1,92.3%,108%,107%,86.7%,104%,80.6%,84.2%,99.3%,100%,81.9%
NC(N)=NS(=O)(=O)c1ccc(Nc2ccc3nnc(-c4ccncc4)n3n2)cc1,111%,95.3%,98.1%,102%,106%,102%,116%,100%,127%,105%
Nc1nc2c(ncn2C2OC3COP(=O)(O)OC4C(COP(=O)(O)OC2C3O)OC(n2cnc3c(N)ncnc32)C4O)c(=O)[nH]1 (stereo not given),107%,92.5%,106%,114%,114%,102%,96.9%,0.807% (active),112%,106%
COc1cccc2c1C(=O)c1c(O)c3c(c(O)c1C2=O)C[C@@](O)(C(=O)COC(=O)c1ccccc1)C[C@@H]3OC1CC(N)C(O)C(C)O1 (stereo not given in full),-87.6% (active),-73.7% (active),-88.4% (active),-82% (active),-80.3% (active),-65.6% (active),-91.2% (active),-94.7% (active),-91.3% (active),-69.9% (active)
O=C(c1ccc(Cl)cc1)c1no[n+]([O-])c1C(=O)c1ccc(Cl)cc1,94.1%,5.95% (active),-76.2% (active),124%,44.6%,102%,83.8%,98.5%,104%,92.5%
CN(C)Cc1cccs1,111%,109%,96.7%,90.4%,99.3%,95.2%,100%,96.1%,96.9%,94.8%
O=S(=O)(NCl)c1ccccc1,106%,97.3%,97.5%,115%,109%,99.9%,94.3%,106%,103%,107%
Cc1nc2ccc(-n3c(-c4ccc(Cl)cc4)nc4ccccc4c3=O)cc2n1Cc1ccccc1,95.2%,85.6%,89.4%,88.1%,104%,92.4%,90.2%,96.8%,78.2%,95.1%
COc1ccc(-c2nc(NC(=O)CS(=O)(=O)c3ccc(F)cc3)sc2C)cc1,79%,26.4%,55.2%,-37.1% (active),14.4%,65.3%,25.1%,73.6%,65.1%,44%
O=C(N/N=C\c1cc(Cl)ccc1O)c1ccncc1,48.3%,39.1%,80%,56%,57.4%,37.5%,77.2%,63.6%,53.7%,47.6%
COc1cc(CSc2nc3ccc(Cl)cc3c(=O)n2Cc2ccccc2)cc(OC)c1OC,40.8%,12.9%,38.9%,38.8%,13.1%,41%,28.9%,5.82% (active),46.5%,35.4%
O=C1/C(=C/c2ccc([N+](=O)[O-])s2)Oc2ccc(Cl)cc21,-73.5% (active),-11.2% (active),-56.8% (active),-57% (active),-63.9% (active),-57.9% (active),-16.2% (active),-91.3% (active),-54.5% (active),-44.4% (active)
CC(=O)c1c(O)cc2c3c1OC(C)(C)C1CCC(C)(CC31)O2 (stereo not given),104%,90.1%,93.8%,106%,94.8%,98.3%,90.2%,89.8%,126%,92.2%
Cc1cc(C)c2c(Nc3ncnc4c3sc3nc(C)cc(C)c34)n[nH]c2n1,113%,93.2%,94.2%,99.4%,97.6%,103%,91.3%,100%,100%,99%
COc1ccc(C(C)=O)cc1N1C(=O)C2C(C1=O)C1(c3ccccc3)C(=O)C2(c2ccccc2)C(c2ccc(C)cc2)=C1c1ccc(C)cc1 (stereo not given),19.1%,11.7%,17%,12.3%,-4.28% (active),13.8%,1.18% (active),11.4%,16.2%,-28.1% (active)
NC1CCC(Nc2nc(NCc3ccc(-c4ccccc4O)nc3)c3ncn(C4CCCC4)c3n2)CC1 (stereo not given),-4.56% (active),-41.2% (active),-76.1% (active),-22% (active),-67.4% (active),-25.8% (active),-14.4% (active),-81% (active),-68.6% (active),-81.5% (active)
